Test results from the supplement of paper PMC10849652.
About 8,800 targets were measured; listed, in parts, are those with a hit and a random draw of the rest. About 0.5% of all pairs of compound and target were hits.

Legend:
Assay in all cases: log2 fold change, soluble protein after heating vs DMSO (PISA); higher = thermal stabilisation; K562 lysate, 10 uM; active = over 0.2 and 3.5 SD of the protein, either way, in both replicates (recomputed)
erlotinib = compound: C#Cc1cccc(Nc2ncnc3cc(OCCOC)c(OCCOC)cc23)c1 [erlotinib]
How it was run: (§1)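 Quantification was by TMTpro 16plex LC-MS/MS with equalised channel sums, applied to the supernatant after 21,000xg for 90 min. Samples were crude K562 extract at 1 mg/mL protein in PBS pH 7.4 with 1 mM MgCl2, treated with 10 μM compound for 30 min, heated for 3 min across 48°C-58°C, pooled and brought to 0.5% NP-40 at 4°C. Values are log-two fold changes in thermal stability relative to solvent controls, from duplicates.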

[1] = compound: C/C(=N\NC(=O)C1=CC(=CC=C1)S(=O)(=O)N2CCOCC2)/C3=C(C=CC(=C3)Cl)O
How it was run: as §1

[2] = compound: C1=CC(=CC=C1C2=NC3=C(N2)C=C(C=C3)C(=O)N)OC4=CC=C(C=C4)Cl
How it was run: as §1

[3] = compound: C1=CC2=C(C=CC(=C2)/C=C\3/C(=O)NC(=NCC4=CC=CS4)S3)N=C1
How it was run: as §1

[4] = compound: C1=CC2=NC=CN=C2C=C1/C=C/3\C(=O)NC(=O)S3
How it was run: as §1

[5] = compound: C1=CC=C(C=C1)C2=NC(=C(N2)C3=CC=NC=C3)C4=CC(=C(C=C4)Cl)O
How it was run: as §1

[6] = compound: C1=CC=C2C(=C1)C3=NNC4=CC=CC(=C43)C2=O
How it was run: as §1

[7] = compound: C1CCN(C1)C(=O)NC2=CC=CC(=C2)NC3=NC=C(C(=N3)NCCC4=CN=CN4)Br
How it was run: as §1

[8] = compound: C1CN(CCC1(CC2=CC=C(C=C2)Cl)N)C3=NC=NC4=C3C=CN4
How it was run: as §1

IRAK-1-4 Inhibitor I = compound: C1COCCN1CCN2C3=CC=CC=C3N=C2NC(=O)C4=CC(=CC=C4)[N+](=O)[O-] [IRAK-1-4 Inhibitor I]
How it was run: as §1

Measured: log2 fold change

MAP4 (UniProt E7EVA0)
inactive: erlotinib 0.056 | [1] 0.01 | [2] 0.113 | [3] 0.045 | [4] -0.072 | [5] -0.004 | [6] -0.076 | [7] 0.071 | [8] 0.061 | IRAK-1-4 Inhibitor I 0.037

MIF4GD isoform 3 (UniProt A9UHW6)
inactive: erlotinib -0.006 | [1] 0.041 | [2] 0.03 | [3] 0.028 | [4] -0.073 | [5] 0.039 | [6] -0.03 | [7] -0.052 | [8] 0.051 | IRAK-1-4 Inhibitor I -0.04

MECR (UniProt Q9BV79)
inactive: erlotinib -0.019 | [1] 0.027 | [2] -0.005 | [3] -0.028 | [4] 0.012 | [5] -0.038 | [6] -0.035 | [7] -0.053 | [8] 0.079 | IRAK-1-4 Inhibitor I 0.025

MMS19 isoform 8 (UniProt Q96T76)
inactive: erlotinib 0.026 | [1] -0.019 | [2] -0.016 | [3] -0.02 | [4] -0.009 | [5] 0.011 | [6] -0.099 | [7] 0.01 | [8] 0.034 | IRAK-1-4 Inhibitor I 0.004

MRPL28 (UniProt Q13084)
inactive: erlotinib -0.112 | [1] -0.085 | [2] 0.027 | [3] 0.011 | [4] -0.074 | [5] 0.017 | [6] 0.024 | [7] 0.042 | [8] -0.031 | IRAK-1-4 Inhibitor I -0.03

MPP5 (UniProt Q8N3R9)
inactive: erlotinib 0.039 | [1] -0.009 | [2] 0.027 | [3] -0.016 | [4] 0.038 | [5] 0.01 | [6] -0.038 | [7] -0.028 | [8] -0.013 | IRAK-1-4 Inhibitor I 0.085

MCMBP isoform 2 (UniProt Q9BTE3)
inactive: erlotinib 0.084 | [1] 0.027 | [2] 0.282 | [3] -0.168 | [4] -0.156 | [5] -0.051 | [6] -0.411 | [7] 0.024 | [8] 0.055 | IRAK-1-4 Inhibitor I -0.016

MCU (UniProt Q8NE86)
inactive: erlotinib 0.045 | [1] -0.028 | [2] -0.09 | [3] 0.02 | [4] 0.057 | [5] -0.035 | [6] 0.084 | [7] 0.055 | [8] 0.015 | IRAK-1-4 Inhibitor I 0.064

LLGL1 (UniProt Q15334)
inactive: erlotinib 0.036 | [1] -0.06 | [2] 0.021 | [3] 0.02 | [4] 0.007 | [5] 0.001 | [6] -0.112 | [7] -0.08 | [8] 0.018 | IRAK-1-4 Inhibitor I -0.136

KMT2A isoform 3 (UniProt Q03164)
Sequence of UniProt Q03164 (Q03164 whole entry, looked up): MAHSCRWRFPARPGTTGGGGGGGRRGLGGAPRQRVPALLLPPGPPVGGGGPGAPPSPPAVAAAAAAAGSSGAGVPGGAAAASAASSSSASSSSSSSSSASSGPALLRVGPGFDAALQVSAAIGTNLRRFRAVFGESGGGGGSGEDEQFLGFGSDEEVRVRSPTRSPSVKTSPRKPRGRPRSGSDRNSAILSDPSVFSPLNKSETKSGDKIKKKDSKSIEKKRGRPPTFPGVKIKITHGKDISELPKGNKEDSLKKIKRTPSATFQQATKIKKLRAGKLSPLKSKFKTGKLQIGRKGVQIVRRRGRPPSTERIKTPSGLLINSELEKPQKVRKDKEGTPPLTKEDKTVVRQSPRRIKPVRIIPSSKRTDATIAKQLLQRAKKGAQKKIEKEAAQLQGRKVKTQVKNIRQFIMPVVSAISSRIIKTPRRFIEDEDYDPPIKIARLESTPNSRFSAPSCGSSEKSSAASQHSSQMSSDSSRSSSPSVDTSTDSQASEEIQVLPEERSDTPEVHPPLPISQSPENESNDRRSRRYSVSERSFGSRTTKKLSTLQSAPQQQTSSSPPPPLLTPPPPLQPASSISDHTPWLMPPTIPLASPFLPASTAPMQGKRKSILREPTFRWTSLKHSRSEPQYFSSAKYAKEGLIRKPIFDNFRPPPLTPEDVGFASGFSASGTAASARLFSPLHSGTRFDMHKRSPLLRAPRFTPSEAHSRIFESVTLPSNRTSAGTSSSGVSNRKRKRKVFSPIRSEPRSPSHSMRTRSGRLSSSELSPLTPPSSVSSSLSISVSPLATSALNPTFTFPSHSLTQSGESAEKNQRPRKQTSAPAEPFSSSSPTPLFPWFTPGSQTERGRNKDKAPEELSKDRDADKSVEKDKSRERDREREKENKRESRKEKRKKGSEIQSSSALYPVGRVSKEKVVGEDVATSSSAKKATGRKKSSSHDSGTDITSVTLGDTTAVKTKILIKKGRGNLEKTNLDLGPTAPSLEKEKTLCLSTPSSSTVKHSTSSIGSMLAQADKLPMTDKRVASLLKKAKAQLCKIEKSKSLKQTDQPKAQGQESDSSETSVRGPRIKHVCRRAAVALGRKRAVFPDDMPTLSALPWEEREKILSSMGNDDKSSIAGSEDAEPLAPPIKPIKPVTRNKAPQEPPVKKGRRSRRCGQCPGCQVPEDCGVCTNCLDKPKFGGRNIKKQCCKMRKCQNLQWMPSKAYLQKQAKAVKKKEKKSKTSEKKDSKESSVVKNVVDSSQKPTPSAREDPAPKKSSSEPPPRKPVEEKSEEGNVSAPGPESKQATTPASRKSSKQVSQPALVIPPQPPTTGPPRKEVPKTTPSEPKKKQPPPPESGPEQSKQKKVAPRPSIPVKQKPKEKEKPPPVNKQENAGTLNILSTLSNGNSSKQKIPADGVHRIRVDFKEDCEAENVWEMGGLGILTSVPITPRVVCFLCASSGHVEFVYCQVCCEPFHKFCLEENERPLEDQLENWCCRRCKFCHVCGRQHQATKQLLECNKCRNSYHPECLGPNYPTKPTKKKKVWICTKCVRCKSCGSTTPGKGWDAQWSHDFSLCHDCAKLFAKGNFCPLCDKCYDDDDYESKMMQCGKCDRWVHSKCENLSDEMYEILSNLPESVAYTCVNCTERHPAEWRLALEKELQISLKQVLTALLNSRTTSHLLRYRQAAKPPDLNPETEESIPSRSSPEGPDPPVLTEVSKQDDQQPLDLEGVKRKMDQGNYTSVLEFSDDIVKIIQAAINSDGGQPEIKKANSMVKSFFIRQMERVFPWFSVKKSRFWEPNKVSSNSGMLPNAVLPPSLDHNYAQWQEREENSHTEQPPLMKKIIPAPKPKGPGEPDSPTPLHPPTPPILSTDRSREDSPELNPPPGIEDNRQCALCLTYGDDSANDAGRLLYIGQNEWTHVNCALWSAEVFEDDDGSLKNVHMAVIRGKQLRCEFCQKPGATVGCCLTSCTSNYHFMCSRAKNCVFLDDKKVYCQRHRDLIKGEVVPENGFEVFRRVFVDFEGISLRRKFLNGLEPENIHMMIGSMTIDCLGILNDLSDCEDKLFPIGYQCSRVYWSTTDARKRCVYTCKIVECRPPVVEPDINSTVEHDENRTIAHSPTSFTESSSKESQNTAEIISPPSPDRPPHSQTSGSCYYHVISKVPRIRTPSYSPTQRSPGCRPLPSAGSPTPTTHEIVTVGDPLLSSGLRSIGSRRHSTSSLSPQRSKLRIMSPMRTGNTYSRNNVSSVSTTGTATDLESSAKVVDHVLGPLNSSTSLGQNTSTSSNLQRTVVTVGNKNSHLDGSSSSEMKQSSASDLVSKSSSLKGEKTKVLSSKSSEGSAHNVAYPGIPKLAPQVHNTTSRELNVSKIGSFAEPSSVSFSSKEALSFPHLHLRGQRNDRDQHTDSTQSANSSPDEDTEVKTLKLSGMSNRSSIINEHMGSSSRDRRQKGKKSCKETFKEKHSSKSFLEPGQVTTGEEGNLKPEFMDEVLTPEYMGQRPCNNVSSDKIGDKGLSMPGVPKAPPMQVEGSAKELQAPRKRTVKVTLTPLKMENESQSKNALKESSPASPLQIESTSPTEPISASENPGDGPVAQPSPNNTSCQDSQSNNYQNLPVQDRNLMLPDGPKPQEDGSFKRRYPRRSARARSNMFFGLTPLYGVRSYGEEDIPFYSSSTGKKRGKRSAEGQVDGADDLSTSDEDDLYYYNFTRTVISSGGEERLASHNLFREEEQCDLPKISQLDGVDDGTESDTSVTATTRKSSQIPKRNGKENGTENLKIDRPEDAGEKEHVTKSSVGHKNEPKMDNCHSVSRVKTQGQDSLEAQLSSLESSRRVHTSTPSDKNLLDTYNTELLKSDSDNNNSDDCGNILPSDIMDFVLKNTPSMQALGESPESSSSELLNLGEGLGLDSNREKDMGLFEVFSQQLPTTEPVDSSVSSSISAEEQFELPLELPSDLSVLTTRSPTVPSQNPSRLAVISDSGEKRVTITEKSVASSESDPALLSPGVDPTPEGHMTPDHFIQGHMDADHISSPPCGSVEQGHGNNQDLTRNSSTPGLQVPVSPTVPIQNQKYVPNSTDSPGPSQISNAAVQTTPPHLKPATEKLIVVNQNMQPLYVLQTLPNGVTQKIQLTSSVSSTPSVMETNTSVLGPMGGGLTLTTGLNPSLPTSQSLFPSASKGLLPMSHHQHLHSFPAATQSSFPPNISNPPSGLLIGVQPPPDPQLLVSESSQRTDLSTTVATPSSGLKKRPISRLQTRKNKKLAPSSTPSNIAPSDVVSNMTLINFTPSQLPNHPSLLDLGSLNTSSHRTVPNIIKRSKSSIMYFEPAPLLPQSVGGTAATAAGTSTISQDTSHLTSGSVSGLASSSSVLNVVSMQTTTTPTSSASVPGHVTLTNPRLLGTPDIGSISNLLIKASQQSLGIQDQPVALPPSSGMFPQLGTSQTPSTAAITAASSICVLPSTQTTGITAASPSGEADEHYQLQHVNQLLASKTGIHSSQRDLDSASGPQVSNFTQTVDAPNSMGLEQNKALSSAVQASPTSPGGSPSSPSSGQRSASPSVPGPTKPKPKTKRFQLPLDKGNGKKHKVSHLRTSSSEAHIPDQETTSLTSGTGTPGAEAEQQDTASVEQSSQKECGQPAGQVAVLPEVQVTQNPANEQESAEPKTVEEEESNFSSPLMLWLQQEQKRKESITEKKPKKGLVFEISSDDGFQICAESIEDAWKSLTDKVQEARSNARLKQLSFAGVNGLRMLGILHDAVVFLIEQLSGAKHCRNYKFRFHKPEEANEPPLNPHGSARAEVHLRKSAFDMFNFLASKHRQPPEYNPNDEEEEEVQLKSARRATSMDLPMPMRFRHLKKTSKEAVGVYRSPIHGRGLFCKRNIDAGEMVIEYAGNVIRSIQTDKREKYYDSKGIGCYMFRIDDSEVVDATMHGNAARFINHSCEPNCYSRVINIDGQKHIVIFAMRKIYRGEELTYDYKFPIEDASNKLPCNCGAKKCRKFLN
inactive: erlotinib -0.022 | [1] 0.351 | [2] 0.041 | [3] -0.047 | [4] -0.014 | [5] -0.069 | [6] -0.004 | [7] 0.005 | [8] -0.06 | IRAK-1-4 Inhibitor I 0.07

KLC2 (UniProt Q9H0B6)
inactive: erlotinib -0.008 | [1] 0.065 | [2] 0.07 | [3] 0.008 | [4] -0.056 | [5] 0.004 | [6] -0.061 | [7] -0.048 | [8] -0.056 | IRAK-1-4 Inhibitor I -0.009

MORC2 (UniProt Q9Y6X9)
Sequence of UniProt Q9Y6X9 (Q9Y6X9 whole entry, looked up): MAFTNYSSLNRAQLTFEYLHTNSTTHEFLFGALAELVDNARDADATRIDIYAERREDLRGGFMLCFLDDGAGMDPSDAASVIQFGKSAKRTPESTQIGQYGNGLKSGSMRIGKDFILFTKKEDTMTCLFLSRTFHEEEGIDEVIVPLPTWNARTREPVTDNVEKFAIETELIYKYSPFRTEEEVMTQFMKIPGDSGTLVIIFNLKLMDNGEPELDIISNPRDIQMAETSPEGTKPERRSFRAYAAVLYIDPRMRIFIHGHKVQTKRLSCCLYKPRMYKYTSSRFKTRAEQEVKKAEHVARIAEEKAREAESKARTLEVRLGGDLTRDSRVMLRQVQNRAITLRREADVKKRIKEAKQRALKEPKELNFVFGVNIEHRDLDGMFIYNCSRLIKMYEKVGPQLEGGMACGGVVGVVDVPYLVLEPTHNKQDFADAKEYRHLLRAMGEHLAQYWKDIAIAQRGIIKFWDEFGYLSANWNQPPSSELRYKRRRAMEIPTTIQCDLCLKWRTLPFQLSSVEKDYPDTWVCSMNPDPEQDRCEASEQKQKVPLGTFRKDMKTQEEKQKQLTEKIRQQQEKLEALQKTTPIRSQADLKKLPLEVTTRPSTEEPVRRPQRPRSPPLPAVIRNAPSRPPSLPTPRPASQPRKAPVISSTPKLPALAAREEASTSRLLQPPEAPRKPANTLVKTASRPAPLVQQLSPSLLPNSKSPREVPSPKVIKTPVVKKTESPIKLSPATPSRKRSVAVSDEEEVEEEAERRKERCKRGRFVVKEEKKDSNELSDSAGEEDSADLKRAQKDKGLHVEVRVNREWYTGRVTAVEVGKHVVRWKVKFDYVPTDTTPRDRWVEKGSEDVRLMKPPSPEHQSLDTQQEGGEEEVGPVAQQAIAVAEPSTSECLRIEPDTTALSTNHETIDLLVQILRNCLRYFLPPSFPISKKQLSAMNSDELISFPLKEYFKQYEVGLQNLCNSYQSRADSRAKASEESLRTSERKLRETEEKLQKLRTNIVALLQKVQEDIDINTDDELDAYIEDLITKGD
inactive: erlotinib 0.039 | [1] -0.05 | [2] -0.002 | [3] 0.015 | [4] -0.016 | [5] -0.001 | [6] -0.033 | [7] 0.006 | [8] -0.023 | IRAK-1-4 Inhibitor I 0.034

KLHL36 (UniProt Q8N4N3)
inactive: erlotinib -0.047 | [1] -0.001 | [2] 0.06 | [3] -0.112 | [5] -0.041 | [6] 0.013 | [7] -0.009 | [8] 0.084 | IRAK-1-4 Inhibitor I 0.011
active: [4] -0.313

MICU2 (UniProt Q8IYU8)
inactive: erlotinib 0.025 | [1] 0.04 | [2] -0.008 | [3] -0.024 | [4] -0.011 | [5] 0.061 | [6] -0.094 | [7] -0.037 | [8] 0.038 | IRAK-1-4 Inhibitor I -0.044
